Source: PubChem BioAssay AID493216 (National Center for Advancing Translational Sciences (NCATS), 2011)
Calls of active or inactive are those of the source. The call rests on the fitted dose curve.

Molecular target: Polyunsaturated fatty acid lipoxygenase ALOX12 (Homo sapiens) (UniProt P18054)
Test: Inhibitors of 12-hLO (12-human lipoxygenase): Cuvette-Based Hit Assay for Validation of Followup Compounds
Conditions: purified 12-hLO, cuvette absorbance 234 nm
Procedure: The enzyme activity of 12-hLO was determined by a direct measurement of product formation by monitoring the absorbance at 234 nm in a 2 mL cuvette. IC50 values of inhibitors were obtained by measuring the enzymatic rate at a variety of concentrations (Carroll et al, Segraves et al). This assay was used to validate actives or inconclusive putative inhibitors identified in the primary screen (see related BioAssay AIDs). Assay Provider: Holman, T.R., University of California, Santa Cruz Screening Center PI: Austin, Christopher P. Screening Center: NIH Chemical Genomics Center
For control experiments, 2 mL of substrate buffer (10 uM arachidonic acid / 25 mM HEPES / 0.01% (v/v) Triton X-100, pH 8.0) was aliquoted in a cuvette with a magnetic stir bar. After equilibrium was ensured, an aliquot of inhibitor solvent was added (DMSO), and equilibrium was once again assured. The reaction was started by adding enzyme to the cuvette and the reaction was followed until completed. The inhibition experiments were performed as above, except the actual inhibitory compound was added instead of vehicle. To achieve an IC50, typically 5 concentrations of the inhibitor were studied. If the inhibitor concentration was constant, then five different reaction volumes were used. Step \ Parameter \ Value \ Description 1; UV-Vis; 234 nm; Equilibration 2; Reagent; 2 mL; Substrate buffer 3; UV-Vis; 234 nm; Equilibration 4; Reagent; varies; Compound 5; UV-Vis; 234 nm; Equilibration 6; Reagent; 50-200 nM; Enzyme 12-hLO 7; UV-Vis; 234 nm; Enzymatic reaction Step \ Notes 1; Blank cuvette to air. 2; 10 uM AA, 25 mM HEPES, 0.01% Triton X-100, pH 8. 3; No change in absorbance ensured. 4; Compound vehicle or compound in various concentrations depending on potency. 5; No change in absorbance ensured. 6; Enzyme concentration to achieve reaction rate between 0.02 and 0.04 AU/s. 7; Enzymatic reaction visualized until completion.

Chain of Polyunsaturated fatty acid lipoxygenase ALOX12 (Homo sapiens) (P18054 whole entry, looked up): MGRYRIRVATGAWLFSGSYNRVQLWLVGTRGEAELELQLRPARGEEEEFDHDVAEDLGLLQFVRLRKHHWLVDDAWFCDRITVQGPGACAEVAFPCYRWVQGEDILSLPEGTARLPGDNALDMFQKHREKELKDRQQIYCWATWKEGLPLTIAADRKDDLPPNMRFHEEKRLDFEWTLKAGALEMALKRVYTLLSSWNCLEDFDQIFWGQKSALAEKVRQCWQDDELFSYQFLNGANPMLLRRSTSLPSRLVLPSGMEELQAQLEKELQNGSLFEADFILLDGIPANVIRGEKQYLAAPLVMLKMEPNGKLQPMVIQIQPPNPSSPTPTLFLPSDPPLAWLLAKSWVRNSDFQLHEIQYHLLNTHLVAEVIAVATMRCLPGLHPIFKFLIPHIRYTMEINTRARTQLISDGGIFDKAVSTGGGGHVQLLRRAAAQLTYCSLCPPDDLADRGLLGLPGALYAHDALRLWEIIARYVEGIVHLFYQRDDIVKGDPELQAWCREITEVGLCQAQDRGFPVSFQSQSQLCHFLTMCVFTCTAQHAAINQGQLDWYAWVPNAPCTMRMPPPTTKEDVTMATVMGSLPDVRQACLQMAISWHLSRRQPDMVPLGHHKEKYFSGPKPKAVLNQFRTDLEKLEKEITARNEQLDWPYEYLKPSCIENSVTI

Potency, active:
Cc1oc2c(O)c(O)ccc2c(=O)c1-c1cnn(-c2ccccc2)c1 15.5 µM
CCc1ccc(S(=O)(=O)/N=C2/C=C(Sc3ncn[nH]3)C(=O)c3ccccc32)cc1 23.2 µM
Oc1ccccc1-c1cc(-c2ccccc2Cl)[nH]n1 16 µM
CSCCC(NC(=O)c1ccc(Cl)cc1)C(=O)OCC(=O)Nc1ccc(C#N)cc1 (stereo unspecified) 18.3 µM
COc1ccc(-c2[nH]ncc2-c2ccc(Cl)cc2)c(O)c1 28.6 µM
CC1=NN(c2ccc(Cl)cc2)C(=O)C1C(c1cccc(O)c1)c1c(C)[nH]n(-c2ccc(Cl)cc2)c1=O (stereo unspecified) 7.55 µM
CN(C)c1nccc(N(Cc2ccccc2)Cc2ccccc2)c1C#N 15.7 µM
CCCOC(=O)c1ccc(Oc2c(-c3ccc(O)cc3O)n[nH]c2C)cc1 16.7 µM
CCCOC(=O)c1ccc(Oc2cn[nH]c2-c2ccc(OC)cc2O)cc1 26.8 µM
Cc1cc(C)c2cc(CN(Cc3nnnn3C3CCCCC3)CC3CCCO3)c(=O)[nH]c2c1 (stereo unspecified) 26.9 µM
Cc1ccc(C(=O)Nc2nnc(-c3ccco3)o2)cc1C 15.7 µM
